# Compound activity (PubChem BioAssay)
# Rows were chosen to be rich in hits. Some 4.5% of all compounds tested hit in one or more screens of this group.
# PrPC surface inh = inhibitors of human cell surface prion protein PrPC, primary screen, cell-based, TR-FRET | AID 720596, 2013 | 370,000 tested, 0.43% active | TR-FRET read-out | Major prion protein (Homo sapiens), P04156 | inhibition, % at 13.8 µM; in the data active = inhibition above about 24%
# GDH-TPI counter-1 = GDH-TPI coupling enzyme inhibitors, primary screen, artefact control for M. tuberculosis FBA inhibitor project, biochemical, absorbance, full deck | GDH-TPI coupled enzyme counterscreen, NADH absorbance | inhibition, % at 4.8 µM | 360,000 tested, 1.2% active | AID 588335, 2011; in the data active = inhibition above about 30%
# PfHsp40 yeast = rescue of yeast from PfHsp40 toxicity, primary screen, S. cerevisiae, ATP luminescence; S. cerevisiae expressing PfHsp40, growth rescue; growth rescue, % at 12.5 µM; 340,000 tested, 0.68% active; AID 504582, 2011; in the data active = growth rescue above about 28%, passing the limit was not always enough;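 note: yeast W303a lacking pdr1 and pdr3 grown in galactose medium; growth measured after three days at 30 °C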
# BJeLR lethal = MLPCN primary cell-based screen for lethality selective to Ras in HRASV12 cells | BJeLR (HRASV12) viability, CellTiter-Glo ATP luminescence, 48 h | inhibition, % (concentration not given with the values) | 300,000 tested, 0.17% active | AID 1554, 2009; in the data active = inhibition above about 50%
# PrP UTR inh = inhibition of PrP 5' UTR reporter expression; inhibition, % (test concentration not listed); cell-based PrP 5' UTR mRNA reporter, plate reader; 340,000 tested, 0.35% active; AID 488862, 2010; in the data active = inhibition above about 52%
# Mtb FBA inh = Mtb FBA enzyme inhibitors, primary screen, biochemical, fluorescence, strain H37Rv. Fructose-bisphosphate aldolase (Mycobacterium tuberculosis (strain ATCC 25618 / H37Rv)), …. purified M. tuberculosis FBA, fluorescence read-out. inhibition, % at 1 µM. 360,000 tested, 2.3% active
# Target sequence (P9WQA3 whole entry, looked up): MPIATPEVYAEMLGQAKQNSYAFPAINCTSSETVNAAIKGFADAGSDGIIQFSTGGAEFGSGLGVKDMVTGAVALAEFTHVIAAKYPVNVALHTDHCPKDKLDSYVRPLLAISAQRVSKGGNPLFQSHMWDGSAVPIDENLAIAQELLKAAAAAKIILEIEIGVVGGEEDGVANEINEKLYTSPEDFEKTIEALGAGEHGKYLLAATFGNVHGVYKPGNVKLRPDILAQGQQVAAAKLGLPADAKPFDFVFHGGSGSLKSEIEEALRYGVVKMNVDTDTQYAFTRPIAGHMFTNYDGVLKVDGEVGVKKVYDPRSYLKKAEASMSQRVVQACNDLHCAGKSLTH
# Mtb FBA inh conf = M. tuberculosis aldolase blockers, biochemical, fluorescence, strain H37Rv, confirmation | shares compounds with Mtb FBA inh | inhibition, % at 1 µM | purified M. tuberculosis FBA, fluorescence read-out | 5,600 tested, 78% active | AID 651616, 2012
# GDH-TPI counter-2 = GDH-TPI coupling enzyme inhibitors, artefact control for M. tuberculosis FBA inhibitor project, biochemical, fluorescence, high throughput; inhibition, % at 1 µM; shares compounds with Mtb FBA inh; GDH-TPI coupled enzyme counterscreen; 5,600 tested, 81% active; AID 652141, 2013; in the data active = inhibition above about 10%
# Hits are given with their value; n = inactive; x = no result shown; + = active, no number. Cut-off read from the data, not from the text of the source, unless noted: active = inhibition above about 27%; inactive = the rest.
SMILES,PrPC surface inh,GDH-TPI counter-1,PfHsp40 yeast,BJeLR lethal,PrP UTR inh,Mtb FBA inh,Mtb FBA inh conf,GDH-TPI counter-2
O=C1CCCCCC(=O)[C@H](O)C[C@H](c2ccccc2)O1,n,x,x,x,x,x,x,x
CCOC(=O)Nc1nnc(-c2ccc(OC)c(OC)c2)s1,n,n,n,n,n,62,72,58
Cc1ccc(-c2c(C#N)c(N)nc3c2CCCC3)s1,n,n,n,n,n,n,x,x
CC(=O)OC1c2c(ccc3ccc(=O)oc23)OC(C)(C)C1OC(=O)CC(C)C (stereo not given),n,n,n,x,n,n,x,x
Cc1cc(C)c2cc(C#N)c(NCCCNC(=O)CCC(=O)O)nc2c1,n,n,n,n,n,42.1,44.3,36.5
CCCCc1cc(=O)oc2cc(C)cc(OC(C)C(=O)NCC3CCC(C(=O)O)CC3)c12 (stereo not given),n,n,n,n,n,79.0,n,n
NS(=O)(=O)c1cccc(NC(=O)COC(=O)CCCc2c[nH]c3ccccc23)c1,n,n,n,n,n,n,x,x
NS(=O)(=O)c1ccc(CNC(=O)c2cc(-c3cccs3)nc3ccccc23)cc1,n,n,n,n,n,80,n,n
CCN(CC)CCNC(=O)c1cc(-c2ccco2)nc2ccccc12,n,n,n,n,n,82.3,151.9,129.5
CCCCCC[C@H](CN(CCCC)S(C)(=O)=O)c1ccccc1,n,x,x,x,x,x,x,x
COCCn1c(=NC(=O)c2ccc3c(c2)OCO3)c(C#N)cc2c(=O)n3cccc(C)c3nc21,x,x,x,n,x,x,x,x
COc1ccc(C)cc1NC(=O)CSc1nnc(-c2n[nH]c3c2CCC3)n1N,n,x,x,x,x,x,x,x
COc1cccc(C=Nc2ccccc2C(=O)Nc2nccs2)c1OC,n,n,n,n,n,68.4,156.1,125.9
CC1=C(C(=O)OCc2ccccc2)C(c2ccccc2Cl)NC(=O)N1C (stereo not given),n,n,n,n,n,n,x,x
C=CCCC(=O)N[C@H]1CC[C@@]23CCCN2C(=O)CCC[C@H]3[C@H]1CCC,n,x,x,x,x,x,x,x
CCC(=O)Oc1ccc2c(C)cc(=O)oc2c1C(=O)CC,n,n,n,n,n,n,x,x
COc1ccc(Nc2nc(OC)nc(OC)n2)cc1,n,n,n,n,n,n,x,x
Cc1c(C)c2ccc(OCC(=O)N3CCC(C(=O)O)CC3)cc2oc1=O,n,n,n,n,n,103,n,n
COc1ccc(-c2cc(C(F)F)nc(-n3nc(C)cc3C)n2)cc1,n,n,n,n,n,52,63,44
Fc1cccc2sc(Nc3nnc(-c4ccco4)o3)nc12,n,n,74,n,n,33,198,166
CCC(C(=O)N1CCN(Cc2ccc3c(c2)OCO3)CC1)n1c(=O)[nH]c2ccccc2c1=O (stereo not given),n,n,n,n,n,32.7,123.7,108.7
CCn1nnnc1SCC(=O)N1CCOCC1,n,n,n,n,n,89.3,+,+
COc1ccc(Nc2cc3n(c(=O)n2)CCc2cc(OC)c(OC)cc2-3)cc1,n,n,n,n,n,n,x,x
COC(OC)c1ccc(C#N)c(=O)[nH]1,n,n,n,n,n,58.1,n,n
CCOCCCNC(=O)c1cc2c(=O)n(CC)c3ccccc3c2s1,n,n,n,n,n,58.6,+,+
SMILES,PrPC surface inh,GDH-TPI counter-1,PfHsp40 yeast,BJeLR lethal,PrP UTR inh,Mtb FBA inh,Mtb FBA inh conf,GDH-TPI counter-2
COCCNC(=O)CSc1ccc(-c2nc3ccccc3[nH]2)cn1,n,31.0,n,n,n,31.0,n,n
CC(COc1ccc(C#N)c(F)c1)CN1CCC(C(O)(c2ccccc2)c2ccccc2)CC1 (stereo not given),n,x,x,x,x,x,x,x
COc1cc2c(cc1NC(=S)Nc1cccc3ccccc13)oc1ccccc12,n,n,n,n,n,105.4,+,186.8
C/C=C(/C)C(=O)O[C@@H]1[C@H](OC(=O)C=C(C)C)c2c(ccc3ccc(=O)oc23)OC1(C)C,n,n,n,n,n,n,x,x
CC(C)=CCOc1ccc2c(C)c(CCC(=O)N3C[C@H]4C[C@@H](C3)c3cccc(=O)n3C4)c(=O)oc2c1C,n,n,x,x,x,82,102,92
CCOC(=O)c1ccc(S(=O)(=O)N2CCC(N3CCCCCC3)CC2)cc1,n,n,x,x,x,n,x,x
COc1ccc(C(=O)c2no[n+]([O-])c2C(=O)c2ccc(OC)cc2)cc1,n,n,n,n,n,n,x,x
COc1ccc(CCNC(=O)COC(=O)Cn2cnc3ccccc32)cc1OC,n,n,n,n,n,n,x,x
O=C(O)CN1C(=O)/C(=C/c2ccccc2Br)Oc2ccccc21,n,n,n,n,n,83,n,n
COc1ccc(CNC(=O)CCC(=O)N2C[C@H]3C[C@H](C2)c2cccc(=O)n2C3)cc1OC,n,n,n,n,n,n,x,x
CC1CCC2(CCC(=O)N2C[C@@H](O)c2ccccc2)CC1 (stereo not given in full),n,x,x,x,x,x,x,x
COC(=O)c1cccc(NC(=O)c2cnoc2C)c1,n,n,n,n,n,30.8,94.8,73.5
COc1ccc2sc(-c3ccc(S(C)(=O)=O)cc3)c(-c3ccc4c(c3)OCCO4)c2c1,n,n,n,x,n,n,x,x
Cc1ccc(-n2c(O)c(C=Nc3cc(C)on3)c3ccccc3c2=O)c(C)c1,n,n,n,n,n,46.6,+,+
Cn1c2ccccc2c(=O)c2cc(C#CC3=CCCCC3)ccc21,n,n,n,x,n,86.1,151.3,113.2
O=C(COc1ccc2c3c(c(=O)oc2c1)CCCC3)NCCCN1CCCC1=O,n,n,n,n,n,62,92,79
COC(=O)C[C@H]1C=C[C@H](NC(=O)Nc2ccccc2OC)[C@@H](CO)O1,n,x,x,x,x,x,x,x
Cc1c(C(=O)NCCCN2CCCCC2)oc2ccc3c(c12)C(O)CC1(CCCCC1)O3 (stereo not given),n,n,n,n,n,n,x,x
CC(NC(=O)c1ccccc1O)c1ccccc1 (stereo not given),n,n,n,n,n,41,156,122
COC(=O)c1ccccc1-c1ccc(C=O)o1,n,n,n,n,n,n,x,x
C=CCN1C(=O)[C@@H](CC(=O)NCc2cccc(C(F)(F)F)c2)[C@]2(C(=O)OC)CCCCC=C12,n,x,x,x,x,x,x,x
